Measurements published in PubChem BioAssay AID1159580 (chemical genetic matrix, 2015).
Among all 5,500 compounds or so, about 2,000 (36%) were called active. Roughly 18% stayed inconclusive and do not appear here. No stated cut-off is given here; in the data, active means normalized growth mostly below about 0.91 (no sharp cut-off); inconclusive means no clear call, values can overlap the other calls; inactive means mostly above about 0.92. This is one part of the list.

Assay: chemical genetic growth profiling, strain panel (AID 1159580);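 further: tested at 20 µM; growth read once vehicle control cultures reached saturation at 30 °C; 1 = growth at the plate median or of vehicle wells; lower values mean less growth of the strain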
Conditions: growth OD
[1] = S. cerevisiae deletion strains, locus YDL101C, strain DUN1, hits give low values
[2] = S. cerevisiae deletion strains, locus YHR030C, strain SLT2, hits give low values

Measured: normalized growth

FC(F)(F)c1ccc(-c2nc(-c3ccc4c(c3)OCCCO4)cs2)cc1
inactive: S. cerevisiae deletion strains, locus YAL013W, strain DEP1, hits give low values 1.03 | S. cerevisiae deletion strains, locus YBR229C, strain ROT2, hits give low values 1.01 | S. cerevisiae deletion strains, locus YCL061C, strain MRC1, hits give low values 0.99 | [1] 0.965 | S. cerevisiae deletion strains, locus YDL134C, strain PPH21, hits give low values 1 | S. cerevisiae deletion strains, locus YDR150W, strain NUM1, hits give low values 1.01 | S. cerevisiae deletion strains, locus YEL061C, strain CIN8, hits give low values 1.01 | S. cerevisiae deletion strains, locus YGR078C, strain PAC10, hits give low values 1.01 | S. cerevisiae deletion strains, locus YGR229C, strain SMI1, hits give low values 1.01 | [2] 1.05 | S. cerevisiae deletion strains, locus YHR087W, strain rtc3, hits give low values 1.03 | S. cerevisiae deletion strains, locus YJR043C, strain POL32, hits give low values 0.997 | S. cerevisiae deletion strains, locus YJR075W, strain HOC1, hits give low values 1.02 | S. cerevisiae deletion strains, locus YKL190W, strain CNB1, hits give low values 1.01 | S. cerevisiae deletion strains, locus YLR039C, strain RIC1, hits give low values 1.07 | S. cerevisiae deletion strains, locus YLR058C, strain SHM2 (second series), hits give low values 0.998 | S. cerevisiae deletion strains, locus YLR085C, strain ARP6, hits give low values 1.1 | S. cerevisiae deletion strains, locus YLR262C, strain YPT6, hits give low values 1.02 | S. cerevisiae deletion strains, locus YML094W, strain GIM5, hits give low values 1.04 | S. cerevisiae deletion strains, locus YMR219W, strain ESC1, hits give low values 1.01 | S. cerevisiae deletion strains, locus YMR263W, strain SAP30, hits give low values 0.988 | S. cerevisiae deletion strains, locus YMR307W, strain GAS1, hits give low values 0.987 | S. cerevisiae deletion strains, locus YNL153C, strain GIM3, hits give low values 0.992 | S. cerevisiae deletion strains, locus YNL298W, strain CLA4 (second series), hits give low values 1.02 | S. cerevisiae deletion strains, locus YNL322C, strain KRE1, hits give low values 1.01 | S. cerevisiae deletion strains, locus YNR030W, strain Alg12, hits give low values 1.01 | S. cerevisiae deletion strains, locus YPL055C, strain LGE1, hits give low values 1.06 | S. cerevisiae deletion strains, locus YPL241C, strain CIN2, hits give low values 1.03 | S. cerevisiae deletion strains, locus YPR135W, strain CTF4, hits give low values 1.27 | S. cerevisiae strains, strain wild type, hits give low values 1.01

O=C(NCc1cccs1)c1csc(Cc2c(Cl)cccc2Cl)n1
inactive: S. cerevisiae deletion strains, locus YAR019C, strain CDC15, hits give low values 0.986 | S. cerevisiae deletion strains, locus YBL105C, strain PKC1, hits give low values 0.969 | S. cerevisiae deletion strains, locus YBR135W, strain CKS1, hits give low values 0.972 | S. cerevisiae deletion strains, locus YBR136W, strain MEC1, hits give low values 0.995 | S. cerevisiae deletion strains, locus YBR160W, strain CDC28, hits give low values 0.979 | S. cerevisiae deletion strains, locus YDL017W, strain CDC7, hits give low values 0.987 | S. cerevisiae deletion strains, locus YDL028C, strain MPS1, hits give low values 0.969 | [1] 0.981 | S. cerevisiae deletion strains, locus YDL108W, strain KIN28, hits give low values 0.987 | S. cerevisiae deletion strains, locus YDL132W, strain cdc53, hits give low values 0.978 | S. cerevisiae deletion strains, locus YDL214C, strain PRR2, hits give low values 0.992 | S. cerevisiae deletion strains, locus YDR052C, strain DBF4, hits give low values 0.996 | S. cerevisiae deletion strains, locus YDR054C, strain cdc34, hits give low values 0.971 | S. cerevisiae deletion strains, locus YDR226W, strain ADK1, hits give low values 0.971 | S. cerevisiae deletion strains, locus YDR477W, strain SNF1, hits give low values 0.978 | S. cerevisiae deletion strains, locus YER123W, strain YCK3, hits give low values 0.985 | S. cerevisiae deletion strains, locus YER133W, strain GLC7, hits give low values 0.996 | S. cerevisiae deletion strains, locus YFL009W, strain cdc4, hits give low values 0.957 | S. cerevisiae deletion strains, locus YFL029C, strain CAK1, hits give low values 0.98 | S. cerevisiae deletion strains, locus YFR003C, strain YPI1, hits give low values 0.991 | S. cerevisiae deletion strains, locus YFR019W, strain FAB1, hits give low values 0.988 | S. cerevisiae deletion strains, locus YFR028C, strain CDC14, hits give low values 0.982 | S. cerevisiae deletion strains, locus YGR040W, strain KSS1, hits give low values 0.994 | S. cerevisiae deletion strains, locus YGR052W, strain FMP48, hits give low values 1.06 | S. cerevisiae deletion strains, locus YGR092W, strain DBF2, hits give low values 0.95 | [2] 0.924 | S. cerevisiae deletion strains, locus YHR079C, strain IRE1, hits give low values 0.992 | S. cerevisiae deletion strains, locus YHR082C, strain KSP1, hits give low values 1.02 | S. cerevisiae deletion strains, locus YHR205W, strain SCH9, hits give low values 0.988 | S. cerevisiae deletion strains, locus YIL147C, strain SLN1, hits give low values 0.985 | S. cerevisiae deletion strains, locus YJL095W, strain BCK1, hits give low values 1.01 | S. cerevisiae deletion strains, locus YJL128C, strain PBS2, hits give low values 0.937 | S. cerevisiae deletion strains, locus YJL157C, strain FAR1, hits give low values 0.998 | S. cerevisiae deletion strains, locus YJR016C, strain ILV3, hits give low values 0.99 | S. cerevisiae deletion strains, locus YJR066W, strain TOR1 (second series), hits give low values 0.98 | S. cerevisiae deletion strains, locus YJR066W, strain TOR1, hits give low values 0.956 | S. cerevisiae deletion strains, locus YKL048C, strain ELM1, hits give low values 1 | S. cerevisiae deletion strains, locus YKL067W, strain YNK1, hits give low values 0.996 | S. cerevisiae deletion strains, locus YKL101W, strain HSL1, hits give low values 1 | S. cerevisiae deletion strains, locus YKL193C, strain SDS22, hits give low values 0.99 | S. cerevisiae deletion strains, locus YKL203C, strain TOR2, hits give low values 1.07 | S. cerevisiae deletion strains, locus YLR113W, strain HOG1, hits give low values 0.981 | S. cerevisiae deletion strains, locus YLR133W, strain CKI1, hits give low values 0.99 | S. cerevisiae deletion strains, locus YLR403W, strain SFP1, hits give low values 0.994 | S. cerevisiae deletion strains, locus YML070W, strain DAK1, hits give low values 1 | S. cerevisiae deletion strains, locus YMR001C, strain CDC5, hits give low values 0.986 | S. cerevisiae deletion strains, locus YMR205C, strain PFK2 (second series), hits give low values 1.01 | S. cerevisiae deletion strains, locus YMR277W, strain FCP1, hits give low values 0.982 | S. cerevisiae deletion strains, locus YNL006W, strain LST8, hits give low values 0.987 | S. cerevisiae deletion strains, locus YNL020C, strain ARK1, hits give low values 1.01 | S. cerevisiae deletion strains, locus YNL161W, strain CBK1, hits give low values 0.994 | S. cerevisiae deletion strains, locus YNL183C, strain NPR1, hits give low values 1.07 | S. cerevisiae deletion strains, locus YNL207W, strain RIO2, hits give low values 0.981 | S. cerevisiae deletion strains, locus YNL222W, strain SSU72, hits give low values 0.983 | S. cerevisiae deletion strains, locus YNL307C, strain MCK1 (second series), hits give low values 1.01 | S. cerevisiae deletion strains, locus YOL078W, strain AVO1, hits give low values 0.991 | S. cerevisiae deletion strains, locus YOL136C, strain PFK27, hits give low values 1.01 | S. cerevisiae deletion strains, locus YOR061W, strain CKA2, hits give low values 0.992 | S. cerevisiae deletion strains, locus YOR119C, strain RIO1, hits give low values 1.03 | S. cerevisiae deletion strains, locus YOR231W, strain MKK1, hits give low values 0.988 | S. cerevisiae deletion strains, locus YOR329C, strain SCD5, hits give low values 0.985 | S. cerevisiae deletion strains, locus YPL031C, strain PHO85, hits give low values 0.988 | S. cerevisiae deletion strains, locus YPL153C, strain RAD53, hits give low values 0.994 | S. cerevisiae deletion strains, locus YPL204W, strain HRR25, hits give low values 1 | S. cerevisiae deletion strains, locus YPL209C, strain IPL1, hits give low values 0.988 | S. cerevisiae deletion strains, locus YPL256C, strain CLN2, hits give low values 0.985 | S. cerevisiae deletion strains, locus YPR025C, strain CCL1, hits give low values 0.982 | S. cerevisiae deletion strains, locus YPR106W, strain ISR1, hits give low values 0.968 | S. cerevisiae deletion strains, locus YPR111W, strain DBF20, hits give low values 0.965 | S. cerevisiae deletion strains, strain NNK1, hits give low values 0.977 | S. cerevisiae deletion strains, strain TSCII, hits give low values 0.986
